Screening data deposited in PubChem by The Scripps Research Institute Molecular Screening Center.
PME-1 primary: PME-1 inhibitors via competitive probe labeling, primary screen, biochemical, fluorescence polarization, FP-Rh probe, HTS; Protein phosphatase methylesterase 1 (Homo sapiens), Q9Y570; recombinant PME-1; inhibition, % at 5.9 µM; 320,000 tested, 0.53% active; AID 2130, 2009;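 active means inhibition above the campaign mean of all compounds plus 3 SD, cut at about 26% in these data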;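 further: competitive labeling of PME-1 active site by serine hydrolase directed probe; 0% = PME-1 with DMSO and 100% = wells lacking PME-1 enzyme; inhibitors block probe labeling so polarization falls and inhibition rises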
Target sequence (Q9Y570 whole entry, looked up): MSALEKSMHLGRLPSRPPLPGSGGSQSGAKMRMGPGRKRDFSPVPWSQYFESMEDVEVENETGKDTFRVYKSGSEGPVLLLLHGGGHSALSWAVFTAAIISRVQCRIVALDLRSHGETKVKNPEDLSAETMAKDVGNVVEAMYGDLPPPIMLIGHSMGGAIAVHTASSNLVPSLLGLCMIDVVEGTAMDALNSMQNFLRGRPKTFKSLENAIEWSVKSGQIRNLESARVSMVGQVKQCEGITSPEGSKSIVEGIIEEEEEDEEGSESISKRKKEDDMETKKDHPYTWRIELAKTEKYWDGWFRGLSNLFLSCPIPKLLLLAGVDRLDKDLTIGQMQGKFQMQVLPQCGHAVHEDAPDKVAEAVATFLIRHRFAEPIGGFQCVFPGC
GSTO1 counter: inhibitors of recombinant GSTO1, primary screen, counter-screen for RBBP9 inhibitor project, biochemical, fluorescence polarization; inhibition, % at 5.96 µM; 300,000 tested, 1.1% active; activity-based probe fluorescence polarization; Glutathione S-transferase omega-1 (Homo sapiens), P78417;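 active means inhibition above the campaign mean inhibition plus 3 SD, cut at about 35% in these data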;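 further: 0% = GSTO1-1 with DMSO and 100% = wells lacking GSTO1-1 enzyme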
PAD4 inh: human PAD4 inhibitors, primary screen, biochemical, fluorescence polarization, 1536-well format; Protein-arginine deiminase type-4 (Homo sapiens), Q9UM07; recombinant PAD4, RCA probe fluorescence polarization; inhibition, % at 6.36 µM; 330,000 tested, 0.41% active; AID 485272, 2010;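 active means percent inhibition above a cutoff equal to the mean of all tested compounds plus 3 SD, cut at about 15% in these data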;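 further: 0% = PAD4 with RCA probe and DMSO and 100% = probe without PAD4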
Fam108B inh: mouse Fam108B serine hydrolase inhibitors, primary screen, counter-screen for RBBP9 inhibitor project, biochemical, fluorescence polarization; recombinant Fam108B, FP-Rh probe fluorescence polarization; inhibition, % at 9.51 µM; 300,000 tested, 0.33% active; AID 1947, 2009;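 active means inhibition above the screen mean inhibition plus 3 SD, computed separately per campaign, cut at about 18% in these data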;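 further: inhibitors lower polarization as less probe binds the enzyme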
LYPLA2 counter: LYPLA2 inhibitors, primary screen, counter-screen for PME1 inhibitor project, biochemical, fluorescence polarization, FP-Rh probe ABPP; 320,000 tested, 0.38% active; recombinant LYPLA2; inhibition, % at 5.9 µM;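 active means inhibition above the screen-wide mean plus 3 SD, limit set per campaign, cut at about 26% in these data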;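 further: 0% = LYPLA2 with DMSO and 100% = wells lacking LYPLA2 enzyme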
LYPLA1 counter: LYPLA1 inhibitors, primary screen, counter-screen for PME1 inhibitor project, biochemical, fluorescence polarization, FP-Rh probe ABPP | Acyl-protein thioesterase 1 (Homo sapiens), O75608 | recombinant LYPLA1 | inhibition, % at 5.9 µM | 320,000 tested, 0.16% active | AID 2174, 2009;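 active means inhibition above the mean of all tested compounds plus 3 SD, set per campaign, cut at about 14% in these data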;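 further: inhibitors block serine hydrolase probe labeling of LYPLA1 so polarization falls; 0% = enzyme with DMSO and 100% = wells lacking LYPLA1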
Target sequence (O75608 whole entry, looked up): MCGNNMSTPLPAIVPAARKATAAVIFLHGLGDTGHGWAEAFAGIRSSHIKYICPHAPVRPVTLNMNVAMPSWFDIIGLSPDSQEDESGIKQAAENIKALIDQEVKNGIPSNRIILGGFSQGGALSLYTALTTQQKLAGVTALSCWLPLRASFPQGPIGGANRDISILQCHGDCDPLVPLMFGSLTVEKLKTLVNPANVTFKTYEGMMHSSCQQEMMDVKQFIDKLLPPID
GSTO1 confirm: GSTO1 inhibitor hit confirmation, counter-screen for RBBP9 inhibitor project, biochemical, fluorescence polarization, triplicate. shares compounds with GSTO1 counter. recombinant GSTO1, probe fluorescence polarization. inhibition, % at 5.96 µM. 2,400 tested, 54% active. AID 2176, 2009;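 active means inhibition above the primary screen's cutoff, its mean inhibition plus 3 SD, cut at about 35% in these data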;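 further: loss of polarization as inhibitors block binding of rhodamine sulfonate ester activity probe; 0% = GSTO1 with DMSO and 100% = wells lacking GSTO1 enzyme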
Numbers without * were called inactive; · = no result shown. Hits are enriched below; roughly 1.8% of the tested compounds scored in any of these assays.

SMILES	PME-1 primary	GSTO1 counter	PAD4 inh	Fam108B inh	LYPLA2 counter	LYPLA1 counter	GSTO1 confirm
CCc1ccc(NC(=O)CSc2nc3ccccc3nc2N2CCCC2)cc1	-6	3	-6	-11	-4	-7	·
CCOC(=O)Cn1c(=O)oc2cc(S(=O)(=O)Nc3ccc(N(CC)CC)cc3C)ccc21	0	68*	-1	4	-2	-1	62*
CCOC(=O)c1c(C)oc2c1c(C=NCCC(=O)O)c(O)c1ccccc12	12	43*	-10	2	6	1	47*
O=C(CSc1nc(C2CC2)nc2ccccc12)N1CCCCC1	-7	-29	4	-1	3	-5	·
O=C(CCl)N1N=C(c2ccco2)CC1c1ccco1 (centres undefined)	1	90*	0	-2	9	4	97*
COc1cccc(NC(=O)CN(C)C(=O)CN2C(=O)c3ccc([N+](=O)[O-])cc3C2=O)c1	4	-3	-1	2	10	2	·
CCOC(=O)N1CCC(N2CCN(S(=O)(=O)c3ccc4ccccc4c3)CC2)CC1	-8	0	1	0	4	1	·
Cc1ccc2sc(NNC(=O)c3cc(-c4cccs4)nc4ccccc34)nc2c1C	-7	-3	-3	-6	-14	-9	·
CCOc1cccc(C=Nc2cc(C)cc(C)c2O)c1O	12	45*	-5	4	6	3	-1
CC(/C=C1\SC(=S)N(NS(=O)(=O)c2ccccc2)C1=O)=C\c1ccccc1	0	40*	0	3	-3	-1	32
COc1cc(/C=C2\CC/C(=C\c3cc(OC)c(O)c(OC)c3)C2=O)cc(OC)c1O	-7	38*	-4	-6	-20	-15	5
COc1cccc2c(SCC(=O)N/N=C/c3ccc(O)c(O)c3)cc(C)nc12	1	62*	1	2	-6	-7	9
CNC(=S)N/N=C/c1cn(CCOc2cccc(OC)c2)c2ccccc12	9	2	4	7	16	3	·
Cn1cnnc1SCC(=O)NC1CCCCC1	1	-1	-1	-3	9	1	·
CCOc1cc(C2C3=C(CCCC3=O)N(CCC(=O)O)C3=C2C(=O)CCC3)ccc1OS(=O)(=O)c1ccc(C)cc1	2	78*	1	0	-1	2	70*
CC1CCCN(C(=O)c2ccc3c(c2)OCO3)C1 (centres undefined)	-2	-5	-3	3	-4	2	·
CC1(OC(=O)c2cccs2)C(=O)C=C2C=C3CCCN3C=C2C1=O (centres undefined)	0	60*	15*	14	-7	-5	62*
COc1ccccc1OCC(=O)Nc1nc(C)c(C)s1	-5	-4	1	-3	-3	1	·
CCOC(=O)c1nc(N/N=C/c2ccccc2)sc1Br	6	51*	-4	2	-5	-1	21
COc1ccc(-c2cc(=O)oc3c(O)c(O)ccc23)cc1	-8	58*	7	6	8	-4	19
COc1ccc(/C=N/NC(=O)c2ccn[nH]2)cc1CSc1ccccn1	-4	47*	0	5	15	1	-5
Cc1cc(C)cc(N(CC(=O)NCc2cccnc2)S(C)(=O)=O)c1	-2	3	6	2	0	-5	·
O=C(Nc1ccc2[nH]c(=S)sc2c1)c1ccccc1	-2	1	14	0	7	-3	·
Cc1cc(N/N=C\c2ccccc2)nc(-c2ccccc2O)n1	-7	-8	0	8	-16	-10	·
COc1cc(OC)c([N+](=O)[O-])cc1/C=N/NC(=O)c1ccncc1	1	49*	-8	2	-5	-1	18
SMILES	PME-1 primary	GSTO1 counter	PAD4 inh	Fam108B inh	LYPLA2 counter	LYPLA1 counter	GSTO1 confirm
CCCNC(=O)C1(CC2CC(c3ccccc3)=NO2)CCN(C(=O)CCCCCBr)CC1 (centres undefined)	-2	3	0	2	-1	0	·
COCCNC(=O)NC1(C(F)(F)F)Oc2ccc(Cl)cc2O1 (centres undefined)	2	38*	2	2	-9	3	5
CCOC(=O)c1cnc(-n2[nH]c(C)cc2=O)[nH]c1=O	-8	42*	-2	-3	-4	-6	4
CSc1ccccc1NC(=O)C1=CC(c2cccs2)=NS(=O)(=O)N1C	9	6	2	3	-2	-3	·
Cc1nc2cc(NS(=O)(=O)c3cccc4cccnc34)ccc2s1	3	-6	-1	-3	0	4	·
CCCCNC(=O)NC1(C(F)(F)F)Oc2ccccc2O1	-2	55*	-4	-3	-4	-6	4
Cc1sc(NC(=O)CCl)c(C(=O)c2ccccc2)c1C	2	74*	0	-1	3	-3	97*
COc1ccc(C(=O)c2c(C(F)(F)F)oc3c2C(=O)c2ccccc2C3=O)cc1OC	4	77*	34*	7	0	-4	65*
CCCS(=O)(=O)c1ccc(COC(=O)Cc2ccc([N+](=O)[O-])cc2)cc1	1	3	0	1	8	0	·
COc1cc(/C=N/NC(=O)c2ccc(Cn3cc([N+](=O)[O-])cn3)o2)cc(Br)c1O	0	-6	-8	0	-3	-2	·
CC(C)(C)OC(=O)NCc1ccc(NC(=O)c2nc[nH]c2C(=O)NCCCNC(=O)c2[nH]cnc2C(=O)Nc2ccc(CNC(=O)OC(C)(C)C)cc2)cc1	·	·	-4	·	·	·	·
Cc1ccc(S(=O)(=O)N2CCCCC2)cc1NS(=O)(=O)c1cccc(C(=O)O)c1	-5	39*	2	1	2	-1	32
O=CN/N=C/c1c(O)ccc2ccccc12	-1	15	-3	-6	-4	0	·
O=C(OCc1ccc([N+](=O)[O-])cc1)c1cc(=O)c2ccccc2o1	3	-3	1	1	0	0	·
CN1CCC(NC(=O)c2cccc(Oc3ccccc3)c2)CC1	3	63*	-2	3	2	4	6
Cc1ccc(N(C(=O)c2csnn2)C(C(=O)NCc2ccccc2)c2ccccn2)cc1 (centres undefined)	1	3	-6	0	6	2	·
O=S(=O)(c1ccc(Br)cc1)N1CCC2(CC1)OCCO2	2	1	2	0	4	0	·
COc1ccc(-n2nc(C(=O)NCC(=O)Nc3ccc(F)cc3)c3ccccc3c2=O)cc1	-22	-12	-4	-15	-1	-4	·
Oc1ccc(/C=N/Nc2ccc(Cl)nn2)cc1O	-1	60*	-1	0	-6	-1	14
COc1cc2nc(CSc3ncn[nH]3)[nH]c(=O)c2cc1OC	2	8	0	6	5	4	·
CCOC(=O)N1CCN(c2ncnc3c2[nH]c2ccc(F)cc23)CC1	8	-1	-2	0	-3	-1	·
